The list is not random: actives were taken first. Their share in the collection is about 3.1%.
SKKanGAS inh = SKKanGAS growth inhibition. S. pyogenes SKKanGAS, kanamycin growth, BacTiter-Glo, 6 h. inhibition, % at 7.5 µM. actives 1.3% (n = 300,000). AID 1662;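 active = mean replicate score, as percent of positive control median, at least 50; inconclusive = mean below 50 but one replicate at or above 50; inactive = mean and every replicate below 50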;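 note: strain carries kanamycin resistance gene driven by streptokinase promoter and grows in 40 µg/ml kanamycin; loss of luminescence reflects streptokinase promoter inhibition or plain growth inhibition; 0% = median of DMSO wells and 100% = positive control at its reference dose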
Beta apoptosis = beta cell apoptosis inhibition | INS-1E cytokine-induced death, ATP luminescence, 48 h; percent of positive-control rescue, neutral wells zero | protection from apoptosis, % (test concentration not listed) | actives 0.8% (n = 300,000) | AID 435005;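 active = Every replicate reaches about 75%, or at least half do and their mean reaches it too, limit read from the data; inconclusive = At least half of replicates reach the limit but their mean does not; inactive = Under half of replicates reach the limit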;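 note: 0% = cytokine-treated negative control wells and 100% = positive control rescue; higher means more ATP so stronger rescue from cytokine killing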
CSC inhib = cancer stem cell inhibition. AID 2717. cancer stem cell-like cells viability, luminescence. actives 1.1% (n = 300,000). inhibition, % at 7.5 µM; in the data active = inhibition above about 75%; inconclusive = no clear call, values can overlap the other calls; tested in HMLE shEcad cells
PP5 inh = inhibitors of human protein phosphatase 5 (PP5); P53041; purified PP5c, OMFP substrate fluorescence; inhibition, % at 6.7 µM; actives 0.18% (n = 320,000); AID 1987;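 active = inhibition above the campaign's mean inhibition across all tested compounds plus 3 SD, cut at about 9.5% in these data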;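 note: 0% = DMSO only and 100% = 100 µM cantharidin control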
PP1 counter = blocks human PP1-alpha phosphatase, a PP5 counter-screen; AID 2235; inhibition, % at 6.7 µM; P62136; actives 0.9% (n = 320,000); purified PP1alpha, OMFP fluorescence;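 active = inhibition above the mean inhibition of all tested compounds plus 3 SD, computed separately for each screening campaign, cut at about 15% in these data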
Target sequence (P62136 whole entry, looked up): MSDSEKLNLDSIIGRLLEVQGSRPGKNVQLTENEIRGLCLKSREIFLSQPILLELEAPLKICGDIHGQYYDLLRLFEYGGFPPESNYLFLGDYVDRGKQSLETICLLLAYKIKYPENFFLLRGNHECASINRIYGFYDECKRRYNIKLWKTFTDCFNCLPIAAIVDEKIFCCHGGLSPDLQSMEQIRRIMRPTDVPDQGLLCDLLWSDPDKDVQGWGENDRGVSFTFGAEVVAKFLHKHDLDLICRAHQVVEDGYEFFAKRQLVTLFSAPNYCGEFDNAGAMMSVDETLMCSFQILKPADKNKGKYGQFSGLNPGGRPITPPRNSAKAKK
PP1 confirm = human PP1 phosphatase inhibition, confirmation; purified PP1alpha, OMFP substrate fluorescence; inhibition, % at 6.7 µM; AID 2358; actives 52% (n = 1,900); shares compounds with PP1 counter;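 active = mean PP1 inhibition above a set limit taken from the earlier primary screen, cut at about 15% in these data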
PP5 inh counter = inhibits human PP5 phosphatase in PP1 counter-screen; shares compounds with PP1 counter; purified PP5c, OMFP fluorescence; inhibition, % at 6.7 µM; actives 4% (n = 1,900); AID 2360;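 active = mean PP5 inhibition over triplicate wells above about 9.5% taken from the earlier PP1 screen, limit read from the data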
An asterisk follows results filed as active; ? = inconclusive; . = not tested or not shown.

SMILES	SKKanGAS inh	Beta apoptosis	CSC inhib	PP5 inh	PP1 counter	PP1 confirm	PP5 inh counter
COc1cc(NC(=O)Cc2c(C(=O)O)[nH]c3ccccc23)cc(OC)c1OC	-8	-9	5	0	18*	2	-1
COc1cccc(CNC(=O)Cn2ncc3c(=O)oc4ccccc4c32)c1	11	1	-16	-1	0	.	.
Cn1c(CSCc2ccccc2)n[nH]c1=S	3	3	-13	5	-3	.	.
CCn1c(SCC(=O)Nc2cc(C)on2)nc2sc3c(c2c1=O)CCCC3	-1	82*	-1	5	23*	28*	-2
COc1ccc(-c2c[n+]3c4n2CCCCC4=C(c2ccccc2)C3)cc1	11	.	.	0	18*	-9	-3
COc1cccc(N=Nc2ccc3cccnc3c2O)c1	118*	90*	90*	4	31*	25*	-2
Cc1ccc(OCCN2C(=O)C(=O)c3cc(C)ccc32)cc1	6	15	?	0	18*	8	-4
COC(=O)C1=C(CSc2nc3c(cc2C#N)CN(C)CC3)OC(N)=C(C#N)C1c1ccccc1F (stereo not given)	19	-5	0	3	18*	5	4
CC(C)Oc1ccc(C(=O)N2CCN(C(=O)c3ccco3)CC2)cc1	-12	-6	15	0	-11	.	.
Oc1oc(-c2ccco2)nc1C=Nc1cccc(Cl)c1	-1	-13	-9	4	5	.	.
O=C(NCc1ccncc1)C(=O)N/N=C/c1ccc(OCc2ccccc2)cc1	1	-2	1	0	38*	32*	5
COc1ccc(NC(=O)Cn2c(=O)cnc3ccccc32)cc1S(=O)(=O)N1CCCCC1	-5	5	-10	-1	-2	.	.
NC(=O)CC(NC(=O)Cc1cccc2ccccc12)c1ccc(NC2CCCCCC2)c([N+](=O)[O-])c1 (stereo not given)	10	-5	45	2	24*	24*	-4
Cc1cc(Cl)c(S(=O)(=O)N2CCN(c3ccc(F)cc3)CC2)cc1OCC(=O)NC1CCCCC1	17	103*	3	6	18*	2	-2
Cc1ccc(-n2nc3c(=O)n(CCCC(=O)NCCc4ccccc4C)nc(C)c3c2C)cc1	7	-4	-7	-1	-3	.	.
O=C(c1ccc(Cn2c(=S)[nH]c3ccc(N4CCOCC4)cc3c2=O)cc1)N1CCN(c2ccc(F)cc2)CC1	23	-8	40	5	18*	19*	-1
COc1cc(/C=C/C(=O)OCC(=O)NCc2ccc(F)cc2)ccc1O	.	-6	-2	.	.	.	.
O=C1CCc2cc(S(=O)(=O)N3CCN(C(=O)c4ccco4)CC3)ccc2N1	-1	-7	5	5	71*	-2	-4
O=C(COc1ccccc1)N/N=C/c1sc(=O)n(Cc2cccc(C(=O)O)c2)c1Cl	18	-1	3	3	-7	.	.
Cn1c(C(O)c2ccccc2)nc(Cl)c1Cl (stereo not given)	-6	-7	-6	4	-1	.	.
CCc1cccc(NC(=O)c2ccc(Cn3c(=O)[nH]c4ccsc4c3=O)cc2)c1	2	2	-2	2	18*	13	0
COc1ccc(NS(=O)(=O)c2ccc(N/N=C(\C)c3ccncc3)c([N+](=O)[O-])c2)cc1	4	50	33	4	24*	16*	6
COc1cccc(/C=C/c2ccc3cccc(O)c3n2)c1OC	86*	51	66	0	20*	17*	-4
O=S(=O)(O)c1cccc2c(N=Nc3ccc(O)c4ncccc34)cccc12	9	1	-6	1	47*	19*	-2
COC(=O)[C@]1(C)N[C@H](c2ccc(-c3ccc(F)cc3)cc2)[C@@H]2C(=O)N(C)C(=O)[C@@H]21	3	.	-2	-1	-2	.	.
COc1ccc(C(=O)Nc2c(N)nc(SCC(=O)NCC3CCCO3)[nH]c2=O)cc1 (stereo not given)	-11	0	-10	-5	-6	.	.
O=C(O)c1cccc(N/N=C/c2ccc(OC(F)(F)F)cc2)c1	3	-3	1	0	4	.	.
CCOc1ccc(CN2CCCC(N3CCN(c4ccc(OC)cc4)CC3)C2)cc1 (stereo not given)	-4	3	5	0	0	.	.
Cc1ccc(-c2cc(C(=O)Nc3ccc(S(=O)(=O)N4CC(C)OC(C)C4)cc3)[nH]n2)c(O)c1 (stereo not given)	1	0	0	2	19*	16*	1

High-throughput results as filed in PubChem BioAssay.
